Each structure is given as a SMILES string. This is part of a sample that, as a whole, favours compounds with a hit. Of some 83,000 tested, about 20% had one in any assay.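 Assay: single dose, 48 h. Readout: percent growth (0 = no net growth; negative = cell death). Active: <10.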 Calls of active or inactive are those of the source.

In the test the test system is MCF7 breast. The test is described as follows: NCI-60 one-dose screen, 48 h (100 = growth as untreated, 0 = no growth, -100 = all killed). The settings on record: 10 µM unless noted. As to the method:
Growth inhibition of the MCF7 human tumor cell line is measured as a screen for anti-cancer activity. Cells are grown in 96 well plates and exposed to the test compound for 48 hours. Compounds are tested at a single concentration, which is 10^-5 M for most compounds. The reported endpoint is percent growth (GI% or GIPRCNT), where numbers from 0 - 100% represent growth inhibition, and numbers from -100% - 0 represent cell death. For example, a value of 40 represents 60% growth inhibition. A value of 0 means no net growth occurred over the course of the experiment. A value of -40 indicates 40% of cells at the beginning of the experiment died by the end of the experiment. A value of -100 means all cells are dead at the end of the experiment.
NCI-60 Human Tumor Cell Lines Screen was performed using the standard one-dose NCI protocol, which is described in more detail at https://dtp.cancer.gov/discovery_development/nci-60/default.htm.
Compounds with GIPRCNT values below 10 were considered active. Activity score was based on GIPRCNT using the following formula: […]
Score is 0 for GIPRCNT values of 100 or above, 50 for GIPRCNT values of 0, and 100 for GIPRCNT values of -100.
For `C=C(C)[C@@H]1CC[C@]2(CNCCO)CC[C@]3(C)[C@H](CC[C@@H]4[C@@]5(C)CCC(N)[C@@](C)(CO)[C@@H]5CC[C@]43C)[C@@H]12` (stereo not given in full), the growth was -54.2% (active).

Turning to `CCCCCCCCn1cc(C2=C(c3coc4ccc(OC)cc34)C(=O)NC2=O)c2ccccc21`, the growth is 91.8% (inactive).

As for `CC(C)OC(=O)NNC(=O)c1ccncc1`, the growth is 88% (inactive).

Turning to `NS(=O)(=O)c1cn(-c2ncnc3nc[nH]c23)ccc1=O`, the growth was 104% (inactive).

Turning to `NC(N)=N/N=C(/c1ccccc1)c1ccc(N)cc1`, the growth is 97% (inactive).

Regarding `O=C1CSC(c2ccc(O)cc2)N1c1nnc(Cn2cnnc2)o1` (stereo not given), the growth is 84% (inactive).

With `C=C1C(=O)O[C@H]2[C@H]1CC/C(Cn1cc(CNCCc3c[nH]c4ccccc34)nn1)=C\CC[C@@]1(C)O[C@@H]21`, the growth is 90.2% (inactive).

For the compound `COc1ccc(-c2cn(-c3cccc(C(=O)/C=C/c4cc(OC)c(OC)c(OC)c4)c3)c(=O)[nH]2)cc1`, the growth was -34.5% (active).

On to `COc1cc(-c2cc(-c3ccc(Nc4nc(Nc5ccccc5)nc(Nc5ccc(Cl)cc5)n4)cc3)nc(N)n2)cc(OC)c1OC`, for which the growth was 35.5% (inactive).

Turning to `COc1ccc(Nc2ncc(Br)c(NCCCNC(=O)C3CCC3)n2)cc1`, the growth is 41.1% (inactive).

In the case of `Nc1ccn(C2OC(F)(CO)C(O)C2F)c(=O)n1` (stereo not given), the growth was 21.7% (inactive).

For `CCOC(=O)c1c2c(c(C)n1C)-c1nn(Cc3ccc(OC)cc3)cc1CC2`, the growth was 99.3% (inactive).

Turning to `C[C@H]1[C@H](C)CC[C@]2(C(=O)N3CCN(C)CC3)CC[C@]3(C)C(=CC[C@@H]4[C@@]5(C)C/C(=C/c6cccnc6)C(=O)C(C)(C)[C@@H]5CC[C@]43C)[C@H]12`, the growth was -73.8% (active).

In the case of `COC(=O)/C(=C\c1ccc(OC)cc1)C(=O)N1c2ccccc2Sc2ccccc21`, the growth was 26.8% (inactive).

As to `O=C(CCc1nc(-c2cccc(Cl)c2)no1)Nc1ccccn1`, the growth was 90.2% (inactive).

Take `Cl.[Pt].[c-]1ccccc1-c1ccccn1.c1ccc(P(c2ccccc2)C([PH+](c2ccccc2)c2ccccc2)[PH+](c2ccccc2)c2ccccc2)cc1`: the growth is 3.15% (active).

In the case of `Cc1nc(-c2ccccc2)cc2c(O)c(C(=O)N/N=C/c3ccc(N(C)C)cc3)[nH]c(=O)c12`, the growth was 64.1% (inactive).

On to `O=C(NCCOCCOCCOCCNC(=O)c1cc2c(o1)C(=O)c1ccccc1C2=O)NC12CC3CC(CC(C3)C1)C2`, for which the growth was -63.3% (active).

For the compound `CN(CCCCCCCCNc1ccnc2ccccc12)Cc1ccc(-c2ccc(-c3ccc(C#N)cc3)s2)cc1`, the growth is -76.5% (active).

As to `O=[N+]([O-])c1ccc(-c2cc3c(Nc4ccc(OCc5cccc(Cl)c5)c(Cl)c4)ncnc3s2)cc1`, the growth was 44.1% (inactive).

Turning to `C=C(C)[C@@H]1CC[C@]2(C(=O)NCC(=O)O)CC[C@]3(C)[C@H](CC[C@@H]4[C@@]5(C)Cc6c([nH]c7ccccc67)C(C)(C)[C@@H]5CC[C@]43C)[C@@H]12`, the growth is 81.4% (inactive).

`C=C(C)C1CCC(=C)C2CCC3(C)OC12/C=C(/COC(C)=O)CCC3O` (stereo not given): the growth is 96.8% (inactive).

With `O=C(Nc1cccc2[nH]c(C(F)(F)F)nc12)c1cc(Cl)ccc1Cl`, the growth is 16.7% (inactive).

Take `COc1ccc(Oc2nc(Nc3ccc(N4CCCCC4)nc3)ncc2NC(=O)c2cc(OC)cc(OC)c2)cc1`: the growth is 9.76% (active).

As for `OC(c1cccc(OCc2ccccc2)c1)c1nnc(-c2ccccc2)o1` (stereo not given), the growth was 95.1% (inactive).

Take `COc1cc(/C=C2\C=C(c3ccccc3)N(CCc3ccccc3)C2=O)cc(OC)c1OC`: the growth was 70.9% (inactive).

`CC1(C)N=C(N)N=C(N)N1c1ccc(Cl)c(Cl)c1`: the growth is 21.4% (inactive).

`N=C(N)c1ccc(-c2ccc(-c3ccc(Cl)c(Cl)c3)o2)nc1`: the growth is -76.8% (active).

Turning to `COc1ccccc1NC(=O)Nc1ccc(-c2nc3ccccc3o2)cc1`, the growth was 99% (inactive).

Regarding `CCOC(=O)c1ccc(NC(=O)CCCN(CC)CC)cc1`, the growth was 96% (inactive).

Regarding `COc1cc(C(=O)/C=C/c2c(-c3ccc(F)cc3)nc3ncccn23)cc(OC)c1OC`, the growth was 10% (inactive).

Regarding `CNC(=O)c1cc(Oc2ccc3nc(Nc4cc(Cl)cc(Cl)c4)ccc3c2)ccn1`, the growth was 38.8% (inactive).

For `O=[N+]([O-])c1cccc(/C=C/c2ccccn2)c1`, the growth was 7.24% (active).

On to `CCOC(=O)c1ccc(-c2ccc3cc(OC)ccc3c2)nc1C`, for which the growth is 93% (inactive).

For `CCCCCCCSc1ccc(C(=O)O)cc1`, the growth was 84.3% (inactive).

With `COc1cc(/C=C/C(=O)c2cccc(-n3cc(-c4ccccc4)[nH]c3=O)c2)cc(OC)c1OC`, the growth is -93.8% (active).

Turning to `COc1ccc(/C=C(\C#N)n2nnc3cc(F)c(F)cc32)c(OC)c1OC`, the growth was 27.2% (inactive).

`Clc1ccc(-c2nnc(Cn3ccnc3)o2)cc1`: the growth was 94.4% (inactive).

On to `O=C(/C=C/C12c3ccccc3C(c3ccccc31)C1C(=O)NC(=O)C12)c1ccccc1` (stereo not given), for which the growth is 9.25% (active).

For the compound `CCN(CC)c1ccc(Nc2ccc(CC(=O)c3ccccc3)cc2)cc1`, the growth is 83.6% (inactive).

Values taken from PubChem BioAssay (NCI).
